Screens deposited in PubChem by Buhrlage Lab, Dana-Farber Cancer Institute and Novartis Institutes for BioMedical Research (Cambridge, Mass).
USP17 inh – inhibitors of human USP17 deubiquitinase; Ubiquitin carboxyl-terminal hydrolase 17-like protein 5 (Homo sapiens), A8MUK1; purified USP17, Ub-rhodamine cleavage fluorescence, 3 h; inhibition, % at 50 µM; actives 6.5% (n = 47,000)
USP8 inh – inhibitors of human USP8 deubiquitinase; Ubiquitin carboxyl-terminal hydrolase 8 (Homo sapiens), P40818; purified USP8, Ub-rhodamine cleavage fluorescence, 30 min; inhibition, % at 20 µM; actives 4.2% (n = 47,000); AID 1645853, 2021
USP30 block – inhibitors of human USP30 deubiquitinase; inhibition, % at 25 µM; Ubiquitin carboxyl-terminal hydrolase 30 (Homo sapiens), Q70CQ3; AID 1645860, 2021; actives 5.3% (n = 47,000); purified USP30, Ub-rhodamine cleavage fluorescence
USP10 block – inhibitors of human USP10 deubiquitinase. Ubiquitin carboxyl-terminal hydrolase 10 (Homo sapiens), Q14694. purified USP10, Ub-rhodamine fluorescence, 60 min. inhibition, % at 20 µM. actives 1.1% (n = 47,000). AID 1645856, 2021
Target sequence (Q14694 whole entry, looked up): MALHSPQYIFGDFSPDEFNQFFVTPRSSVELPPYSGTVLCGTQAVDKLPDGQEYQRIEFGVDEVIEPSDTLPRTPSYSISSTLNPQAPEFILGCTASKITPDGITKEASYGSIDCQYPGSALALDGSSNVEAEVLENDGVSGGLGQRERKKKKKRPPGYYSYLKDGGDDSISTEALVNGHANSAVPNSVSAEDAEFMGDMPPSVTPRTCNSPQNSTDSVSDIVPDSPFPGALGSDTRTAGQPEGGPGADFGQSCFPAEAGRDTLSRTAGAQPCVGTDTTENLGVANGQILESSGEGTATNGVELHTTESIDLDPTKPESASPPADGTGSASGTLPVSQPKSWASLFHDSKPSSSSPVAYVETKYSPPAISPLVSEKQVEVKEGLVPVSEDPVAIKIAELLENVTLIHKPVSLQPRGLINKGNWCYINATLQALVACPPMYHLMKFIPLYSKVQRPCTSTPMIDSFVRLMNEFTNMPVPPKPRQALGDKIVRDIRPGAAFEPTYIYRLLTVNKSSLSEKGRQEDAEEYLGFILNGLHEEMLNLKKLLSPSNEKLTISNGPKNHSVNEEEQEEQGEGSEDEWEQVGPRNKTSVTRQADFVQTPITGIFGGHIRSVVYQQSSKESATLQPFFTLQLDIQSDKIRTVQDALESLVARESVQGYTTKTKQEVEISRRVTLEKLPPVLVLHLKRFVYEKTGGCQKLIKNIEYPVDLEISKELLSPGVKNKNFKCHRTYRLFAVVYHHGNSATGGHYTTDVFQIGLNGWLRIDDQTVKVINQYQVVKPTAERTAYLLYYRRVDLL
USP28 block – inhibitors of human USP28 deubiquitinase; Ubiquitin carboxyl-terminal hydrolase 28 (Homo sapiens), Q96RU2; purified USP28, Ub-rhodamine cleavage fluorescence, 30 min; inhibition, % at 25 µM; actives 3% (n = 47,000)
Hits are given with their value; - = inactive; . = not tested or not shown. An excerpt weighted towards active compounds, which were near 13% of everything screened. Cut-off read from the data, not from the text of the source: active = inhibition above about 30%; inactive = the rest.

SMILES | USP17 inh | USP8 inh | USP30 block | USP10 block | USP28 block
Cc1ccc(-c2cc(C(=O)Nc3ccc(S(N)(=O)=O)cc3)[nH]n2)c(O)c1 | 39 | - | 32 | - | 48
Cc1nc(N2CCN(C)CC2)ncc1C(=O)Nc1ccccc1 | - | - | - | - | -
O=C(/C=C/c1ccc(Cl)cc1)Nc1nc2n(n1)C(c1ccccc1)CC(=O)N2 (stereo unspecified) | - | - | - | - | -
Cn1nccc1C(=O)N1CCc2[nH]nc(-c3ccc(F)cc3)c2C1 | - | - | - | - | -
CN(C)CCC(=O)c1ccc2c(c1)CCCO2 | - | - | - | - | -
O=C(CN1CCN(C(=O)C2COc3ccccc3O2)CC1)Nc1ccc2c(c1)OCCO2 (stereo unspecified) | - | - | - | - | -
CCCCCCCC1OC(=O)Cc2cc(O)c(O)c(O)c21 (stereo unspecified) | 96 | 77 | 63 | 82 | 94
Fc1cc(F)c2[nH]cc(-c3nnnn3-c3ccc4ccccc4c3)c2c1 | . | 55.4 | 71.0 | 31.5 | 45.5
COc1cc2ccccc2cc1C(=O)Nc1cccc(C)c1C | 57 | - | . | - | .
O=C(NCC(c1cccnc1)N1CCc2ccccc21)c1ccc2c(c1)OCO2 (stereo unspecified) | . | - | - | - | -
Cc1noc(C)c1S(=O)(=O)N(CC(=O)N(C)c1ccc(Br)cc1)c1ccc2c(c1)OCO2 | - | - | - | - | -
Cc1nc(C2CCN(C(=O)c3ccccc3F)C2)cc(=O)[nH]1 (stereo unspecified) | - | - | - | - | -
O=C(Cn1c(=O)[nH]c2ccccc2c1=O)N[C@@H](C(=O)O)c1ccccc1 | - | - | - | - | -
CCCN1C=NS(=O)(=O)c2cc(C(=O)Nc3cc(Cl)ccc3OC)ccc21 | - | - | 35 | - | -
CNc1ncc(C(=O)N2CCOC(C(=O)N3CCCCCC3)C2)cn1 (stereo unspecified) | - | - | - | - | -
Cc1ccc(CNS(=O)(=O)c2ccc3c(c2)NC(=O)CCS3)cc1 | - | - | - | - | -
COc1ccccc1NC(=O)CSC1=NC2(CCCCC2)Nc2ccccc21 | 54 | 84 | - | - | -
CN(C)S(=O)(=O)c1cccc(C(=O)OCc2ccccc2C#N)c1 | - | - | - | - | 35.6
Cc1c(Cl)ccc2c(=O)c3c([nH]c12)CCN(CC(=O)NCc1ccc2c(c1)OCO2)C3 | 49 | 46 | - | - | 32
CN(C)c1cc(C(=O)NC2CCCCC2)nc2ccnn12 | - | - | - | - | -
Cc1ccc2c(COC(=O)c3ccc4ccccc4c3)cc(=O)oc2c1 | - | - | - | - | -
O=C1COc2ccccc2C(=O)N1Cc1ccccc1F | - | - | - | - | -
Cc1c(C(=O)Nc2ccc(Oc3ccccc3)cc2)sc2ncnc(N3CCN(c4ccccc4)CC3)c12 | - | - | - | - | -
O=C(C(Sc1ccccc1)c1ccccc1)N1CCN(c2cccc(C(F)(F)F)c2)CC1 (stereo unspecified) | . | - | 30.7 | - | -
COc1ccccc1C1CNCCN1C(=O)C1CCC(F)(F)CC1 (stereo unspecified) | - | - | - | - | -
SMILES | USP17 inh | USP8 inh | USP30 block | USP10 block | USP28 block
Cc1cccc(C(=O)Nc2ccc(Sc3ccccc3Cl)cc2)c1 | - | - | - | - | -
Cc1c(Cl)cccc1NS(=O)(=O)c1ccc(NC(=O)Nc2ccccc2)cc1 | 39 | - | 34 | - | -
Cc1cccc(C(=O)NC(NC(=O)c2cccc(C)c2)c2ccccc2F)c1 | . | 57 | 43 | - | -
CCN1CCN(C(=O)Cn2c(=O)[nH]c3c(-c4ccccc4)c[nH]c3c2=O)CC1 | - | - | - | - | -
COc1ccc(NS(=O)(=O)c2ccc(NC(=O)Nc3ccc(Cl)cc3)cc2)cc1 | 56 | - | - | - | 42
O=c1ccc(-c2noc(Cc3cccc(Cl)c3)n2)c[nH]1 | - | - | - | - | 68
COc1ccccc1C(=O)Nc1ccc(-c2nc3ccccc3o2)c(O)c1 | - | 37.3 | - | 32.2 | -
COc1ccccc1CC(=O)N[C@@H](C)c1nc2cc(-c3ccccc3F)ncn2n1 | - | - | 39 | - | -
Cc1nc(-c2ccccn2)sc1C(=O)Nc1cccc(C#Cc2ccccn2)c1 | - | - | - | - | -
COc1ccc(S(=O)(=O)N2CCC3(CC2)CC3c2nc(-c3cccnc3)no2)c(C)c1 (stereo unspecified) | - | - | 36 | - | -
Cn1c(CC2CCN(C(=O)COc3ccc(F)c(F)c3)C2)nc2cccnc21 (stereo unspecified) | - | - | - | - | -
O=C(C1CCCC1)N1CCC(c2nc3c(nnn3Cc3c(F)cccc3Cl)c(=O)[nH]2)CC1 | - | - | - | - | -
Cc1ccccc1NC(=O)Cn1c(C)ncc(C(=O)NC2CC2)c1=O | - | - | - | - | -
CC1(C)C[C@@H](O)[C@]2(C)CC[C@]3(C)C(=CCC4[C@@]5(C)CCC(=O)[C@](C)(CO)[C@@H]5CC[C@]43C)[C@@H]2C1 (stereo partly specified) | - | - | - | - | -
CN1CCN(c2cc(-c3ccc(F)cc3)nc(-c3cccnc3)n2)CC1 | - | - | - | - | -
CCc1ccc(S(=O)(=O)Nc2ccc3[nH]ncc3c2)cc1 | - | 34.9 | - | - | -
COc1cccc(OCC(=O)Nc2ccc3c(c2)CCC(=O)N3Cc2ccccc2)c1 | - | - | - | - | 35
COc1ccc(-c2nn(-c3ccccc3)c3[nH]c(=O)c(CNc4ccc5c(c4)OCCO5)cc23)cc1OC | 43.5 | 78.3 | - | - | -
COc1cccc2c1C(=O)c1ccc3c(c1C2=O)C(=O)C[C@@H](C)C3 | 30 | - | - | - | -
O=C(Nc1nc2c(ccc3ccccc32)s1)c1cccc(Br)c1 | 47.0 | 35.6 | 65.2 | - | -
O=c1ccc(-c2noc(Cc3cccc(C(F)(F)F)c3)n2)c[nH]1 | - | - | - | - | 48
Cc1ccc(NC(=O)Nc2cnn(-c3ncncc3N3CCOCC3)c2)cc1C | - | - | - | - | -
O=C(Nc1ccccn1)c1noc2c1CCc1sccc1-2 | 37 | 88 | - | - | -
Cc1ncc2c(n1)CCN(S(=O)(=O)c1ccc(Cl)cc1)C2 | - | - | - | - | -
COc1ccc(NC(=O)c2sc3nc(-c4cccc([N+](=O)[O-])c4)cn3c2C)cc1OC | 44 | - | - | - | -
CCOc1cc(C2NC(=O)c3c(sc4c3CCN(C)C4)N2)ccc1OC(=O)c1ccccc1 (stereo unspecified) | - | - | - | - | -
c1ccc2c(c1)N=C(c1ccc3c(c1)OCO3)CCN2 | 41 | 78 | - | - | -
COc1cccc(NC(=O)Nc2ccc3nc4n(c(=O)c3c2)CCCC4)c1 | 34 | 50 | - | - | 55
Cc1nn(-c2ccc(Cl)cc2)c2[nH]c(=O)c(CNCCN(C)C)cc12 | - | 53 | - | - | -
O=C(c1nc(-c2cnccn2)no1)N1CCN(C2CCCCC2)CC1 | - | - | - | - | -
